Compounds with a hit are over-represented: about 6.3% of the library has one in this group of screens.
A340 absorber: absorbance at 340 nm | AID 708 | fold change at 10 µM | compound absorbance at 340 nm, fold over control | 65,000 tested, under 10 active;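 active means at 10 µM dose, initial 340 nm absorbance at least 2 fold that of control wells; inactive means change under 2 fold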;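 further: initial absorbance extrapolated from kinetic A340 decline of NADH oxidation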
Fluor 339 460: intrinsic fluorescence of library compounds, ex339/em460 – biochemical, MLSMR library, data from DPM-DC assay, artefact control, profiling panel. compound autofluorescence, ex339/em460 nm, NADH buffer; active compounds read high; 1 = no-compound wells, NADH background. fluorescence fold increase at 10 µM. 65,000 compounds, 5.5% hits. AID 709;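 active means at 10 µM, mean starting fluorescence two-fold or more over control wells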;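 further: signal is the first read of a kinetic run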
MK inhibit: inhibitors of Streptococcus pneumoniae mevalonate kinase. inhibition, % at 10 µM. AID 555. purified MK, PK/LDH-coupled NADH absorbance 340 nm. 65,000 compounds, 0.48% hits;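 active means ranked among the strongest by inhibition in the single 10 µM screen, a fixed top-ranked set picked for dose follow-up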
Spn PMK inh: inhibitors of Streptococcus pneumoniae phosphomevalonate kinase | 65,000 compounds, 0.49% hits | AID 539 | inhibition, % at 10 µM | purified PMK, PK/LDH-coupled NADH absorbance 340 nm;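 active means top-ranked compounds by inhibition in the single 10 µM screen, taking a fixed number of the strongest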;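 further: 0% = full reaction with DMSO carrier and 100% = background rate without enzyme reaction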
Spn DPM-DC inh: inhibitors of Streptococcus pneumoniae diphosphomevalonate decarboxylase; purified DPM-DC, PK/LDH coupled NADH fluorescence; calls only at 10 µM; 65,000 compounds, 0.49% hits; AID 556;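 active means the 320 compounds with the highest percent inhibition in the single-dose primary screen, excluding strongly autofluorescent ones, cut at about 32% in these data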;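 further: kinetic rate of NADH fluorescence loss reporting ADP formed by the decarboxylase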
NADH coupling: inhibition of NAD/NADH coupling enzymes, library profiling; coupled PK/LDH NADH assays, four targets; IC50, µM (titrated, usually from 10 µM), inactives show top-dose inhibition; 65,000 compounds, 0.02% hits;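 active means single-dose screening hits from any of four coupled enzyme assays that gave an IC50 when retested across doses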;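 further: the DPM-DC format reads NADH fluorescence rather than 340 nm absorbance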
* marks the source's active call; other numbers are inactive results; i = inactive; . = no result shown; + = active, no number.

SMILES	A340 absorber	Fluor 339 460	MK inhibit	Spn PMK inh	Spn DPM-DC inh	NADH coupling
O=C(O)C1C2C=CC3(CN(Cc4ccncc4)C(=O)C13)O2 (stereo not given)	1	0.98	11	2	i	4%
O=P(C1=C(N2CCOCC2)/C(=C\c2ccccc2)CC1)(N1CCOCC1)N1CCOCC1	1.1	1.2	1	16	i	8%
COc1ccc(C2C3=C(CCCC3=O)Nc3nc4ccccc4n32)c(OC)c1OC (stereo not given)	1.1	5.1*	0	8	.	4%
COCC(=O)N(C)c1nnc(-c2ccccn2)s1	0.99	2*	0	4	i	3%
N#Cc1c(N2CCCC2)nc(N)c2c(N)nc(N3CCCC3)cc12	0.97	2.5*	3	5	.	2%
Cc1nnc(SCC(=O)Nc2nsc(-c3ccccc3)n2)s1	1.1	1.1	14	38*	i	17%
COc1ccc(C2CC(c3cccc(C)c3)n3nc(N)nc3N2)cc1 (stereo not given)	1.1	0.14	6	15	+	40%
COc1ccc2cc3cc(C(=O)NCCCN4CCOCC4)oc3nc2c1	1.1	5.1*	0	4	.	2%
COc1ccc(C2Nc3ccccc3C(=O)N2O)cc1OC (stereo not given)	1	1.2	0	18	i	7%
CCOC(=O)C(C)Sc1nc(-c2cccs2)ccc1C#N (stereo not given)	1.1	2.2*	5	0	.	3%
CCOC(=O)N1CCC(Nc2c(NCCCN(CC)c3cccc(C)c3)c(=O)c2=O)CC1	1	1.1	11	2	i	4%
O=C1NC2=C(C(=O)c3ccccc32)C(c2ccccc2)N1 (stereo not given)	0.98	1.1	7	9	i	5%
Nc1c(C(=O)NCCN2CCOCC2)c2nc3ccccc3nc2n1-c1ccc2c(c1)OCO2	1	1.6	14	8	+	10%
COc1ccc(-c2nn(-c3ccccc3)cc2C(=O)N2CCOCC2)cc1	1	1.1	1	2	i	1%
COc1cccc(OC)c1-c1nn2c(-c3cc(-c4ccccc4)n[nH]3)nnc2s1	1.1	1.4	39	26*	i	46µM*
Cc1ccc(C)c(/C(O)=C2/C(=O)C(=O)N(CCN3CCOCC3)C2c2ccco2)c1 (stereo not given)	1.1	1.1	5	14	i	6%
COc1ccc(-c2cn3cccnc3n2)cc1NC(=O)C1CC1	1.1	3.2*	0	18	i	12%
O=CN1CC(=O)N(c2ccccc2)c2c([nH]c3ccccc23)C1	1	1	0	8	i	5%
O=C(c1cnn2c(C(F)F)cc(-c3ccccc3)nc12)N1CCOCC1	1.1	3.7*	7	13	.	10%
CC(C)(C)c1ccc(-c2nc(C#N)c(NCc3ccncc3)o2)cc1	1	1.8	15	11	i	12%
COc1ccc2c(c1)C(=O)N(c1ccccc1OC)C(=O)C2(C)C	1	1.1	0	12	i	4%
O=C(NCCN1CCOCC1)c1ccc2c(c1)N(Cc1ccccc1)C(=O)CS2	1	1.1	3	19	i	2%
CC(C)(CO)NC(=O)C(c1ccccc1)c1ccccc1	1	1.1	11	0	+	36%
CC1(C)Cc2c(sc3c4nnnn4c4nnnn4c23)CO1	1	1.4	3	12	i	12%
O=C(Nc1cc2nn(-c3ccccc3)nc2cc1Cl)c1ccco1	1.2	3.8*	12	7	.	10%
SMILES	A340 absorber	Fluor 339 460	MK inhibit	Spn PMK inh	Spn DPM-DC inh	NADH coupling
Fc1cc2nc(-c3ccncc3)[nH]c2cc1F	1.1	2.2*	3	0	.	2%
COc1ccc(NS(=O)(=O)c2coc(C(N)=O)c2)cc1Cl	0.99	1	7	9	i	5%
CC1CCC(NC(=O)CN2C(=O)C3CCCN3c3ncc(Cl)cc32)CC1 (stereo not given)	1.1	2.3*	9	2	i	4%
Cc1ccc(NC(=O)CSc2nnc(Cn3c(=O)sc4ccccc43)n2C)cc1Cl	1.1	1.1	4	29*	i	11%
O=C(Nc1ccn(-c2ccccc2)n1)c1ccc(S(=O)(=O)N2CCCCCC2)cc1	1	1.1	4	8	i	4%
COc1ccc(CN2C(=O)c3ccccc3C2C(=O)NC2CCCC2)c(OC)c1 (stereo not given)	0.96	1	1	25*	i	3%
CCOc1ccc2nc(NCCNC(=O)CC)c(C#N)cc2c1	1	3.8*	9	17	.	13%
C=CCOC(=O)COc1ccc2c(C)c(C)c(=O)oc2c1	1.1	2.1*	6	8	.	7%
COc1ccc(S(=O)(=O)Nc2c(C)ccc3nsnc23)cc1OC	1	1.1	0	8	i	3%
O=C(NCC1CCCO1)c1cc(-c2ccco2)nc2ccccc12 (stereo not given)	1.2	5*	8	9	.	9%
COc1cccc(-c2cc(C(=O)Nc3ccccc3SC)no2)c1	1	1.4	4	10	i	5%
Cc1ccc2c(c1)c1ncnc(N3CCN(c4ccccc4)CC3)c1n2C	1	1.9	6	0	i	2%
c1ccc(-c2nc3nonc3nc2-c2ccccc2)cc1	1.1	1.1	6	9	i	5%
CCCC1=C(C(=O)OCC)C(c2ccc(O)cc2)n2ncnc2N1 (stereo not given)	1	1	8	0	i	4%
COc1ccc(CCNC(=O)CC2Nc3cc(C)c(C)cc3NC2=O)cc1OC (stereo not given)	1.1	2.1*	2	14	i	6%
COC(=O)C(CC(C)C)Oc1ccc2c(C)cc(=O)oc2c1 (stereo not given)	1.1	1.7	3	0	i	7%
O=C(OC(C(=O)NC1CCCC1)c1ccccc1F)c1ccco1 (stereo not given)	0.99	1.1	4	6	i	3%
O=C(OCn1nnc2ccccc2c1=O)C1CCCCC1	1	1.1	1	9	i	3%
Cn1nc(-c2ccc(Cl)cc2)c2cc(C(=O)NCCCN3CCCC3)sc21	1.1	2.1*	6	6	.	6%
CN(c1ccc(O)cc1)c1nc(-c2ccccc2)cs1	1	1.1	2	0	i	1%
Cn1c(C(=O)N2CCCc3ccccc32)cc2c(=O)n3ccccc3nc21	1.1	2.6*	14	16	i	15%
COc1ccc(N(Cc2cc3cc(OC)ccc3[nH]c2=O)C(=O)c2cccnc2)cc1	1.1	2.7*	10	4	i	10%
